# Screens as filed in PubChem BioAssay.
# KCNH2 WT inh = blocks the wildtype human KCNH2 potassium channel. U2OS, BacMam KCNH2, thallium flux FluxOr; hits give low values. activity change, % at 1.84 µM. actives 0.37% (n = 340,000). AID 720551;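 active means maximum activity change below -70%; inconclusive means maximum activity change between -70% and -50%; inactive means maximum activity change above -50%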; further: on the % scale 0 is the no-effect control and ±100 the full control effect
#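 U2OS cells were transduced with wild-type KCNH2 virus (2.03 x 10^8 / mL) for 4 h at room temperature, then cultured overnight at 37 C. Thallium flux was read with FluxOr dye. Rate constants were normalized to DMSO controls.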
# MBNL1 CUG block = blocks human MBNL1 binding to CUG repeat RNA | Potency, µM (highest dose often 57.5 µM), inactives show at the top dose activity change, negative = inhibition, actives largely listed as inhibitors | TR-FRET MBNL1-His/biotin-(CUG)12 binding, 665/545 ratio | actives 0.036% (n = 280,000) | Q9NR56; active means well fitted inhibition curve with a large enough effect in the signal ratio, with a control signal flat, not every such curve was filed as active; inconclusive means small, poorly fitted or top-dose-only effect, or effect the other way, or a change in a side signal; inactive means no such curve, though single readings can be large or run the other way; the % refers to the signal ratio; further: potency means the concentration at half of the fitted maximal effect; on the % scale 0 is the no-effect control and ±100 the full control effect
# Target sequence (Q9NR56 whole entry, looked up): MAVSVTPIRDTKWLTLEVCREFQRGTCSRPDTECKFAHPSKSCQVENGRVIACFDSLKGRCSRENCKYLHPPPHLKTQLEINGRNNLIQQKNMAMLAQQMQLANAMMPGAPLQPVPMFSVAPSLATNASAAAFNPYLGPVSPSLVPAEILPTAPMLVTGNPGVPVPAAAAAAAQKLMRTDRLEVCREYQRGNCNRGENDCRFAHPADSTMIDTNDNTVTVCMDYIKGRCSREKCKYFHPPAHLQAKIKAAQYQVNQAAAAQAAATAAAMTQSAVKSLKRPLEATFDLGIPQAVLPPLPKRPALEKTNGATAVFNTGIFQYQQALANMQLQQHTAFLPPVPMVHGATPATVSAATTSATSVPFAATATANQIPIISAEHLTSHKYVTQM
#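 MBNL1-His + Biotin-(CUG)12, cpd titration 92 nM–58 uM; Tb anti-His Ab 0.055 ng/ul, SA-XL665 5 nM (final); 60 min RT; ratiometric 665/545 nm, Ex 340 nm; normalized to buffer and full-complex controls.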
# CBFb RUNX1 block = CBF-beta/RUNX1 interaction disruption | AID 1477 | 230,000 tested, under 10 active | AlphaScreen CBFb-His/RUNX1-biotin binding, biochemical | Potency, µM (top dose mostly 59.8 µM), without a hit: at the top dose activity, negative = inhibition, hits mostly inhibitors | Q01196+Q13951; further: % of control where 0% means no effect
#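 AlphaScreen binding: CBFb-His and RUNX1-biotin (30 nM each) preincubated 20 min, compound added for 15 min, then nickel and streptavidin beads for 90 min, all at room temperature. Disruption of the interaction by any mechanism counts as activity.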
# KCNH2 3.1 block = blocks the human KCNH2 3.1 channel isoform | actives 0.95% (n = 340,000) | U2OS KCNH2 3.1, thallium flux FluxOr; hits give low values | activity change, % (tested at about 1.8 µM);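 active means maximum activity change below -70%; inconclusive means maximum activity change from -70% to -50%; inactive means maximum activity change above -50%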;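 further: thallium influx rate constant from kinetic fluorescence after stimulation buffer; on the % scale 0 is the no-effect control and ±100 the full control effect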
#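 Measured as rate of thallium-driven FluxOr signal in transduced U2OS cells carrying the 3.1 channel, read kinetically for 2 min upon stimulation; values are rate constants scaled to DMSO control wells.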
# VDR inh = inhibitors of human vitamin D receptor; P11473; Potency, µM, inactives show max response, negative = inhibition, actives largely listed as inhibitors; actives 0.93% (n = 400,000); VDR-SRC2-3 peptide fluorescence polarization, 2 h; AID 504847; further: potency means the concentration at half of the fitted maximal effect; on the % scale 0 is the no-effect control and ±100 the full control effect
#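 Reagent solutions, kept cold and dark, are dispensed first; compounds are then pinned in at 23 nl, plates briefly spun, and incubated 2 h at ambient temperature. Inhibition of VDR–SRC2-3 peptide binding is read by fluorescence polarization.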
# PLK1 PBD inh = PLK1 (human) polo-box domain binding inhibition; P53350; Plk1 PBD binding of FITC phosphopeptide, fluorescence polarization; Potency, µM, inactives show max response, negative = inhibition, most hits filed as inhibitors; actives 2.8% (n = 360,000); AID 720504; further: potency means the concentration at half of the fitted maximal effect; series mostly up to about 57 µM; on the % scale 0 is the no-effect control and ±100 the full control effect; nearly all actives have a fitted effect of over 65% in size
# * hit, by the source's call; ? = inconclusive; nt = not tested or not shown; ! = not confirmed by another sample. An excerpt weighted towards active compounds, which were near 3.8% of everything screened. Unless noted, the call rests on the fitted dose curve; in most records, active means well fitted curve in the direction sought with a large enough effect; inconclusive means small, poorly fitted or top-dose-only effect, or another doubt; inactive means no such curve, though single readings can be large; an effect the other way counts as inactive or inconclusive.
SMILES,KCNH2 WT inh,MBNL1 CUG block,CBFb RUNX1 block,KCNH2 3.1 block,VDR inh,PLK1 PBD inh
COc1ccc(C(C)(C)C)cc1NC(=S)NCCN1CCOCC1,2,-17%,-2%,3,6%,24µM*
O=c1ccccn1Cc1c(F)cccc1Cl,-2,5%,5%,0,-21%,3.4µM*
CC(C)Cn1cc(NC(=O)NCc2cccc(Cl)c2)c2ccccc2c1=O,nt,nt,nt,nt,6%,nt
N#CC1=C(SCC(=O)NCc2ccccc2)NC(=O)CC1c1ccco1 (stereo unspecified),8,7%,-3%,9,-11%,9.5µM*
Cc1cccc(C)c1NC(=O)CCCCCC1NC(=O)NC1C (stereo unspecified),2,0.71µM*,?,11,-19%,1%
O=C(N=C1SC2CS(=O)(=O)CC2N1c1ccc(Br)cc1F)C1CC1 (stereo unspecified),-156*,-10%,nt,18,16%,1%
CCc1sc(NC(C)=O)nc1-c1ccccc1,9,-5%,3%,-7,-2%,-12%
CC1=C(C(=O)N2CCCCC2)C(c2ccc(Cl)cc2)n2c(nc3ccccc32)N1 (stereo unspecified),nt,nt,nt,nt,-18%,nt
CCOc1ccccc1CNc1ccc(O)cc1,1,?,?,-6,40µM*,?
COc1ccc(/C=C2/CCc3ccccc3C2=O)cc1OC,-43,2%,-2%,-21,-17%,-1%
CC(C)CSC1=NSC2=NC(=O)/C(=C\c3cccs3)C(=N)N12,4,-3%,-12%,2,-16%,?
COC(=O)C1(C(=O)OC)CC2=C[C@H](CC2=O)Cc2ccccc2[C@@H]1C[N+](=O)[O-],nt,nt,-3%,nt,50µM*!,nt
CC(=O)OCC(NC(=O)C1CCCN1C(=O)OC(C)(C)C)C1OC(n2ccc(=O)[nH]c2=O)C(OC(C)=O)C1OC(C)=O (stereo unspecified),nt,nt,4%,nt,7%,nt
CCOc1ccccc1CNCc1cccn1-c1nnc(N2CCN(c3ccccc3)CC2)s1,nt,nt,nt,nt,8%,nt
CSc1ccc(C2C(C#N)=C(N)N(c3ccccc3)C3=C2C(=O)CCC3)cc1 (stereo unspecified),2,4%,-23%,-2,1%,0%
CCc1ccc(C2c3c(-c4cc(C)ccc4O)n[nH]c3C(=O)N2CCO)cc1 (stereo unspecified),nt,nt,nt,nt,8%,nt
CN(C)C(=O)Nc1ccc(Oc2ccc(Cl)cc2)cc1,nt,nt,18%,nt,2%,nt
CC1=C(C(=O)NC2CCCC(C)C2C)C2(CCCCC2)OC1=O (stereo unspecified),2,-13%,9%,0,-8%,24µM*
CCCCCCC(=O)NN1CCN(C)CC1,-257*,-8%,3%,13,6%,0%
COc1ccc(N/C=C\C(=O)c2ccc(C)cc2)cc1OC,-22,?,-3%,-141*,-12%,15%
CCOc1ccc(NS(=O)(=O)c2ccc(NC(=S)NC(=O)C(C)C)cc2)cc1,2,-2%,-3%,0,-15%,27µM*
O=c1cc2c(nn1Cc1cccc(Cl)c1)-c1ccccc1CC2,-11,17%,9%,-16,?,-7%
COc1cccc(NC(=O)CCc2nnc3ccc(N4CCN(c5cccc(OC)c5)CC4)nn23)c1,4,12%,nt,2,?,6µM*
CCCN1CCN(C(=O)Cn2cnc3ccc(S(=O)(=O)N4CCC(C)CC4)cc3c2=O)CC1,-2,3%,3%,-85*,-1%,-16%
COc1c2c(c(C(=O)/C=C/C(C)=C/c3ccccc3)c3c1OCO3)CCN(C)C2,nt,nt,-3%,nt,45µM*,nt
SMILES,KCNH2 WT inh,MBNL1 CUG block,CBFb RUNX1 block,KCNH2 3.1 block,VDR inh,PLK1 PBD inh
N#Cc1cccc(Oc2ccc(S(=O)(=O)N3CCCC3)cn2)c1,-89*,nt,nt,?,-5%,-4%
CCN(CC)S(=O)(=O)c1ccc(NC(=O)Cc2cccs2)cc1,-2,5%,-3%,-12,-15%,27µM*
Cc1ccc(OC(=O)c2cc(-c3ccc4c(c3)OCCO4)on2)c(C)c1,nt,nt,nt,nt,17%,nt
Cc1ccc2c(c1)C(=C(C#N)C#N)C(=O)N2CCN1CCOCC1,-2,22%,2%,-8,79µM*,12µM*
CCCCNC(=O)c1nn(-c2ccc(C)cc2)c(=O)c2c1c1ccccc1n2C,nt,nt,nt,nt,-14%,nt
CC(=O)OCCNc1cc(Sc2nc3ccccc3[nH]2)c2nonc2c1[N+](=O)[O-],-1,?,-4%,-21,14µM*,2.7µM*
COc1cccc(-c2ccc(NC(=O)C3CCCN(CCCn4cccn4)C3)cc2)c1 (stereo unspecified),2,-2%,nt,-84*,-8%,1%
